Among the data in PubChem BioAssay (EPA / NIEHS) are outcome and AC50 values, retold here.

SMILES strings stand for the structures. Activity calls are given as the source filed them. Rule for the calls: active = hit-call score of the fitted dose curve at least 0.9, where 1 is the maximum; inactive = score below 0.9.

A short description of the first assay: ATG_AP_1_CIS: Attagene CIS-FACTORIAL HepG2 Assay for human Activator Protein 1 (AP-1) (AID 2282931). The following applies: HepG2 Attagene cis-factorial AP-1 reporter mRNA; actives raise or lower the signal. The procedure, abridged:
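We transfected HepG2 cells transiently with a set of cis-regulated reporter transcription units, dosed them for 24 h, and quantified reporter mRNA via RT-PCR and capillary electrophoresis, scoring gain or loss of signal relative to DMSO.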
`CC(Cl)COP(=O)(OCC(C)Cl)OCC(C)Cl` (stereo unspecified): the outcome was inactive.

For `CCCCCCC=O`, the molecule was classed as inactive.

For the molecule `CCCCCCOc1ccc(N)cc1`, the molecule was called inactive.

As to `C=CC(C)(CCC=C(C)C)OC(=O)C=Cc1ccccc1` (stereo unspecified), the AC50 was 100 µM (active).

As for `CCCCCCCCCCCCCC(=O)OC(C)C`, the outcome was inactive.

Consider `CCCCCC(=O)OCC`, for which the call was inactive.

Consider `CCCCCCCOC(=O)c1ccc(O)cc1`, for which the molecule was classed as inactive.

As to `Cc1ccccc1CCO`, the result was inactive.

As for `CCC(C)N` (stereo unspecified), the call was inactive.

`COC(OC)(C(=O)c1ccccc1)c1ccccc1`: the result was inactive.

Turning to `[Cl][Eu]([Cl])[Cl]`, the molecule was classed as inactive.

In the case of `Nc1ncnc2nc[nH]c12`, the call was inactive.

On to `COc1ccc(C(=O)/C(Br)=C\C(=O)O)cc1`, for which the AC50 was 26.4 µM (active).

`CCN1CN(CC)CN(CC)C1`: the molecule was called inactive.

Regarding `CCOC(=O)c1ccc(C)cc1`, the outcome was inactive.

As for `Cc1ccc(S(=O)(=O)N=C=O)cc1`, the outcome was inactive.

Take `C=C(C)C1CC=C(C)CC1` (stereo unspecified): the molecule was classed as inactive.

On to `Cc1ccc2c(c1)CCCN2`, for which the molecule was called inactive.

Turning to `COc1cc(C)ccc1O`, the molecule was called inactive.

As to `C=CC(=O)OCCCCCCOC(=O)C=C`, the result was inactive.

As to `c1ccc2sc(SSN3CCOCC3)nc2c1`, the AC50 is 43.2 µM (active).

Regarding `CCCCOCCOCCOC(C)=O`, the molecule was called inactive.

For `CC(=O)OCCc1ccccc1`, the molecule was classed as inactive.

For `CC(C)CC(=O)OCc1ccccc1`, the molecule was classed as inactive.

As to `CC(=O)OC/C=C(/C)CCC=C(C)C`, the call was inactive.

As for `CCCCCC1=CCCC1=O`, the call was inactive.

On to `CCC(C)(O)CCCC(C)C` (stereo unspecified), for which the molecule was classed as inactive.

On to `COc1ccc(C(=O)c2ccccc2)c(O)c1`, for which the AC50 is 168 µM (active).

On to `CC(C)(CO)COC(=O)C(C)(C)CO`, for which the molecule was classed as inactive.

With `Cc1c[nH]c(=O)[nH]c1=O`, the molecule was classed as inactive.

On to `CCOB(OCC)OCC`, for which the molecule was called inactive.

`CC(=O)CCC1=C(C)CCCC1(C)C`: the call was inactive.

As for `CCCCCCCCCCCC(C)=O`, the AC50 was 72.7 µM (active).

Consider `O=C1CCCCCCCCCCC1`, for which the molecule was called inactive.

With `Nc1nc(N)nc(-c2ccccc2)n1`, the molecule was called inactive.

Take `CCOC(=O)C1=NOC(c2ccccc2)(c2ccccc2)C1`: the result was inactive.

For the molecule `Cc1c(O)cccc1O`, the result was inactive.

A further assay is described as follows: ATG_AP_2_CIS: Attagene CIS-FACTORIAL HepG2 Assay for human Activator Protein 2 (AP-2) (AID 2282932). The following applies: HepG2 AP-2 cis-reporter, Attagene transcription factor profiling; actives raise or lower the signal. The procedure, abridged:
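HepG2 cells were transiently transfected with multiple cis-promoter reporter transcription units and dosed for 24 h. Reporter mRNA was measured by RT-PCR with capillary electrophoresis fluorescence; bidirectional fits relative to DMSO baseline.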
`CC(Cl)COP(=O)(OCC(C)Cl)OCC(C)Cl` (stereo unspecified): the molecule was classed as inactive.

`CCCCCCC=O`: the call was inactive.

With `CCCCCCOc1ccc(N)cc1`, the molecule was classed as inactive.

For the molecule `C=CC(C)(CCC=C(C)C)OC(=O)C=Cc1ccccc1` (stereo unspecified), the molecule was called inactive.

Take `CCCCCCCCCCCCCC(=O)OC(C)C`: the outcome was inactive.

With `CCCCCC(=O)OCC`, the outcome was inactive.

Turning to `CCCCCCCOC(=O)c1ccc(O)cc1`, the call was inactive.

As to `Cc1ccccc1CCO`, the outcome was inactive.

For `CCC(C)N` (stereo unspecified), the call was inactive.

`COC(OC)(C(=O)c1ccccc1)c1ccccc1`: the result was inactive.

On to `[Cl][Eu]([Cl])[Cl]`, for which the molecule was called inactive.

As for `Nc1ncnc2nc[nH]c12`, the result was inactive.

Regarding `COc1ccc(C(=O)/C(Br)=C\C(=O)O)cc1`, the call was inactive.

Consider `CCN1CN(CC)CN(CC)C1`, for which the result was inactive.

In the case of `CCOC(=O)c1ccc(C)cc1`, the molecule was classed as inactive.

As for `Cc1ccc(S(=O)(=O)N=C=O)cc1`, the result was inactive.

Regarding `C=C(C)C1CC=C(C)CC1` (stereo unspecified), the molecule was called inactive.

Consider `Cc1ccc2c(c1)CCCN2`, for which the result was inactive.

`COc1cc(C)ccc1O`: the molecule was called inactive.

`C=CC(=O)OCCCCCCOC(=O)C=C`: the call was inactive.

For `c1ccc2sc(SSN3CCOCC3)nc2c1`, the AC50 was 64.8 µM (active).

Turning to `CCCCOCCOCCOC(C)=O`, the molecule was classed as inactive.

For `CC(=O)OCCc1ccccc1`, the molecule was called inactive.

In the case of `CC(C)CC(=O)OCc1ccccc1`, the result was inactive.

As for `CC(=O)OC/C=C(/C)CCC=C(C)C`, the result was inactive.

`CCCCCC1=CCCC1=O`: the molecule was called inactive.

With `CCC(C)(O)CCCC(C)C` (stereo unspecified), the call was inactive.

For `COc1ccc(C(=O)c2ccccc2)c(O)c1`, the outcome was inactive.

Turning to `CC(C)(CO)COC(=O)C(C)(C)CO`, the call was inactive.

Consider `Cc1c[nH]c(=O)[nH]c1=O`, for which the outcome was inactive.

For the molecule `CCOB(OCC)OCC`, the result was inactive.

In the case of `CC(=O)CCC1=C(C)CCCC1(C)C`, the outcome was inactive.

For `CCCCCCCCCCCC(C)=O`, the half-maximal activity concentration (AC50) is 153 µM (active).

As to `O=C1CCCCCCCCCCC1`, the call was inactive.

Take `Nc1nc(N)nc(-c2ccccc2)n1`: the outcome was inactive.

In the case of `CCOC(=O)C1=NOC(c2ccccc2)(c2ccccc2)C1`, the result was inactive.

With `Cc1c(O)cccc1O`, the call was inactive.

A short description of the next assay: ATG_BRE_CIS: Attagene CIS-FACTORIAL HepG2 Assay for human Bone Morphogenetic Protein (BMP) Response Element (BRE) (AID 2282933). The following applies: HepG2 BMP response element reporter, Attagene transcription factor profiling; actives raise or lower the signal. The procedure, abridged: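 Read-out: reporter mRNA induction quantified by RT-PCR and capillary electrophoresis after 24 h chemical exposure of transfected HepG2 cells. Endogenous factor activity on the BMP response element; gain or loss fitted against DMSO baseline.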
As to `CC(Cl)COP(=O)(OCC(C)Cl)OCC(C)Cl` (stereo unspecified), the molecule was classed as inactive.

Take `CCCCCCC=O`: the call was inactive.

Regarding `CCCCCCOc1ccc(N)cc1`, the call was inactive.

Turning to `C=CC(C)(CCC=C(C)C)OC(=O)C=Cc1ccccc1` (stereo unspecified), the outcome was inactive.

Consider `CCCCCCCCCCCCCC(=O)OC(C)C`, for which the molecule was classed as inactive.

Regarding `CCCCCC(=O)OCC`, the outcome was inactive.

With `CCCCCCCOC(=O)c1ccc(O)cc1`, the molecule was called inactive.

In the case of `Cc1ccccc1CCO`, the call was inactive.

Consider `CCC(C)N` (stereo unspecified), for which the molecule was classed as inactive.

Consider `COC(OC)(C(=O)c1ccccc1)c1ccccc1`, for which the outcome was inactive.

For the molecule `[Cl][Eu]([Cl])[Cl]`, the outcome was inactive.

In the case of `Nc1ncnc2nc[nH]c12`, the call was inactive.

As to `COc1ccc(C(=O)/C(Br)=C\C(=O)O)cc1`, the call was inactive.

As for `CCN1CN(CC)CN(CC)C1`, the molecule was classed as inactive.

In the case of `CCOC(=O)c1ccc(C)cc1`, the outcome was inactive.

Turning to `Cc1ccc(S(=O)(=O)N=C=O)cc1`, the molecule was called inactive.

As for `C=C(C)C1CC=C(C)CC1` (stereo unspecified), the outcome was inactive.

With `Cc1ccc2c(c1)CCCN2`, the result was inactive.

Consider `COc1cc(C)ccc1O`, for which the molecule was called inactive.

In the case of `C=CC(=O)OCCCCCCOC(=O)C=C`, the concentration at half-maximal activity (AC50) is 24.5 µM (active).

Turning to `c1ccc2sc(SSN3CCOCC3)nc2c1`, the molecule was classed as inactive.

Take `CCCCOCCOCCOC(C)=O`: the result was inactive.

For `CC(=O)OCCc1ccccc1`, the call was inactive.

As for `CC(C)CC(=O)OCc1ccccc1`, the outcome was inactive.

In the case of `CC(=O)OC/C=C(/C)CCC=C(C)C`, the result was inactive.

Take `CCCCCC1=CCCC1=O`: the result was inactive.

Turning to `CCC(C)(O)CCCC(C)C` (stereo unspecified), the call was inactive.

As to `COc1ccc(C(=O)c2ccccc2)c(O)c1`, the AC50 was 158 µM (active).

Consider `CC(C)(CO)COC(=O)C(C)(C)CO`, for which the molecule was called inactive.

Regarding `Cc1c[nH]c(=O)[nH]c1=O`, the result was inactive.

In the case of `CCOB(OCC)OCC`, the molecule was called inactive.

As to `CC(=O)CCC1=C(C)CCCC1(C)C`, the molecule was called inactive.

Consider `CCCCCCCCCCCC(C)=O`, for which the molecule was called inactive.

For `O=C1CCCCCCCCCCC1`, the call was inactive.

For the molecule `Nc1nc(N)nc(-c2ccccc2)n1`, the molecule was called inactive.

`CCOC(=O)C1=NOC(c2ccccc2)(c2ccccc2)C1`: the molecule was classed as inactive.

Consider `Cc1c(O)cccc1O`, for which the result was inactive.

Usually AC50 stands for the midpoint of the concentration-response curve, whichever way the signal moves.
